The campaign covered roughly 190,000 compounds. About 1,300 (0.68%) were called active. Cut-off read from the data, not from the text of the source: active = inhibition above about 50%; inactive = the rest. The list comes from a sample in which actives are over-represented; it also holds similar structures and randomly drawn compounds.
These compounds were tested against Mannose-6-phosphate isomerase (Homo sapiens) (UniProt P34949) (assay: MPI inhibition at elevated mannose 6-phosphate – biochemical, fluorescence intensity, high mannose 6-phosphate, primary screen (AID 1220)). Details: recombinant PMI enzyme, coupled fluorescence intensity; at 20 µM; stronger effect = higher value.
Mannose-6-phosphate isomerase (Homo sapiens), sequence (P34949 whole entry, looked up): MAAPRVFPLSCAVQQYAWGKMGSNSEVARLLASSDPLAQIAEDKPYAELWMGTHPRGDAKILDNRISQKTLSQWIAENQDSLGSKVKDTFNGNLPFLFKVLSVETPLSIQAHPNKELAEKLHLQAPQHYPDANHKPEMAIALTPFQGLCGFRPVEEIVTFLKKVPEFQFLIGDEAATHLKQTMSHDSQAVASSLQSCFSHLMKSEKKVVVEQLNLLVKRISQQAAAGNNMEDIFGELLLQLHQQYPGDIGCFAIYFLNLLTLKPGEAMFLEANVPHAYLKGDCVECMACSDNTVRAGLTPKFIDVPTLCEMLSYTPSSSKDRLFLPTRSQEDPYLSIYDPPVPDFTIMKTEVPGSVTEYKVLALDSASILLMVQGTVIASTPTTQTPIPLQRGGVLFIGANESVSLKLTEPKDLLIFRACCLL

inhibition, inactive:
C=CCOn1c(C)c(C(C)=O)c2c3nonc3ccc21 49.2%
Cc1ccc(/C=c2/sc3n(c2=O)CCCN=3)o1 -24.9%
O=C1CN(C(=O)COC(=O)/C=C/c2ccco2)c2ccccc2N1 1.6%
Cc1ccnc(NS(=O)(=O)c2ccc(NC(=O)C3COc4ccccc4O3)cc2)n1 (stereo not drawn) -9.4%
CCOC(=O)/C(C#N)=C/c1ccc(SC)cc1 -6.5%
Nn1c(SCc2ccccc2)nc2c(cnn2-c2ccccc2)c1=O 4.9%
CCCOC(=O)c1ccc(Oc2c(-c3ccc(O)cc3O)n[nH]c2C)cc1 5.2%
COCCCNC(=O)Cn1cnc2sc(C)c(S(=O)(=O)N3CCN(c4ncccn4)CC3)c2c1=O 9.4%
COc1cc(O)c(C(C)=O)cc1OC -17%
Cc1cccc(-c2n[nH]c(=S)n2C)c1 -8.8%
Cc1cc(=S)cc(C)n1CCO -138%
CC(=O)Nc1ccc(OCC(O)CN2CCN(c3cc(Cl)ccc3C)CC2)cc1 (stereo not drawn) -2%
CCCC(=O)Nc1nc(C)c(-c2csc(Nc3ccc(Cl)cc3)n2)s1 38.4%
COc1ccc(NC(=O)COC(=O)[C@@H]2CCCN2S(=O)(=O)c2ccccc2F)c(OC)c1 -1.3%
CC(=O)N(c1c(C)n(C)n(-c2ccccc2)c1=O)C1(C(=O)NC2CCCCC2)CCCCC1 1.3%
CCOc1ccccc1NC(=O)CCN(c1ccc(C)cc1)S(=O)(=O)c1ccccc1 5.3%
CC(C)c1ccc2oc(-c3cc(N)ccc3O)nc2c1 -12.6%
Cn1c(=O)cc(-c2ccccc2)c2ccccc21 0.3%
Cc1cccc(C=Nc2ccc3c(c2)oc2ccccc23)c1O 30.1%
CCCCc1nnc(NC(=O)CSc2nc(=O)cc(N)n2-c2ccccc2)s1 0.8%
COc1ccc(NC(C)=O)cc1NC(C)C(=O)Nc1ccc(F)cc1 (stereo not drawn) 7%
CCc1cc(=O)oc2cc(C)c3c(C)coc3c12 4.2%
COc1ccc(NC(=S)Nc2ccc3cn[nH]c3c2)cc1 48.7%
CCN(CC)c1ccc(/C=N/NS(=O)(=O)c2cccc([N+](=O)[O-])c2)cc1 -83.2%
CCOC(=O)c1c(/N=C/c2cccc(C)c2O)sc2c1CCN(C)C2 -2.3%
Cc1occc1-c1nnc(SCC(=O)N2CCOCC2)n1CC(C)C 6.1%
CC1=C(C#N)C(=O)NC(=O)/C1=C\c1ccc(-c2ccc(C)cc2[N+](=O)[O-])o1 48.6%
Nc1cc2c(cc1[N+](=O)[O-])OCCO2 7.1%
CC(=O)c1ccc(NC(=S)NCc2cccnc2)cc1 -2.6%
Cc1cccc(C(=O)Oc2ccccc2-c2nnco2)c1 -9.6%
CCOC(=O)c1c(C)n(C)c2ccc(O)c(CN3CCCCC3)c12 8.7%
COc1ccc(/C(=C/Nc2cccc(Br)c2)C(C)=O)cc1OC 4.4%
CCOC(=O)N1CCN(S(=O)(=O)c2cccc3cccnc23)CC1 -12.8%
Cc1csc(NC(=O)C2C3C=CC(O3)C2C(=O)O)n1 (stereo not drawn) 5%
O=S(=O)(O/N=C1\CCCc2ccccc21)c1ccc(Cl)cc1 -28.3%
COCCN(C(=O)CSc1nnc(-c2ccccc2F)n1C)c1c(N)n(Cc2ccccc2)c(=O)[nH]c1=O -3.1%
COc1ccc(CC(NC(C)=O)C(=O)NC2CCN(S(=O)(=O)c3ccccc3)CC2)cc1OC (stereo not drawn) 4.4%
Cc1ccccc1Nc1nc(N)nc(CN2CCN(Cc3ccc4c(c3)OCO4)CC2)n1 -1.7%
CCCCn1c(N)c(S(=O)(=O)c2ccc(C)cc2)c2nc3ccccc3nc21 20.2%
O=C(Cc1ccccc1F)NCC(c1ccco1)N1CCCCC1 (stereo not drawn) -5.8%
O=C(Cc1ccc(Cl)cc1)NCCS(=O)c1ccc(Cl)cc1 (stereo not drawn) 8%
CN(C)/N=C/c1c(O)ccc2ccccc12 26.9%
Cc1cc(NC(=O)CCC(=O)N(CC(=O)NCC2CCCO2)Cc2ccc(F)cc2)no1 (stereo not drawn) -6.3%
O=S(=O)(c1ccccc1)N1CCN=C1SCc1ccccc1 -2.3%
Cc1ccc2c(c1)nnn2C1CCN(S(=O)(=O)c2ccc(C(=O)O)cc2)CC1 3.6%
Cc1ccc(N=Cc2c(O)[nH]c3ccccc23)c([N+](=O)[O-])c1 -4.1%
Cc1ccc(C)c(N=Cc2cc3c(cc2[N+](=O)[O-])OCO3)c1 41.6%
Cc1cc(-c2ccco2)n(CC(=O)O)n1 -2.6%
O=C(O)c1cc(-c2ccccc2)n(-c2ccc(Cl)cc2)n1 -7.9%
N#C/C(=C\c1cc(Cl)ccc1O)C(=O)NC1CCCCC1 10.6%
Cc1ccc(N)cc1-n1c(C)ccc1C 27.5%
O=c1cc(N2CCCCCC2)[nH]c(=O)n1-c1ccccc1Cl -6.5%
S=C(Nc1ccc(Cl)cc1)Nc1cccc2cnccc12 12.2%
CCN=c1scc(-c2ccco2)n1/N=C/c1ccc(O)cc1 -22.4%
COc1ccccc1NC(=O)NCC(=O)Nc1c(C)cccc1C -13.9%
O=c1c2c(nc3nc(NCc4ccccc4Cl)[nH]n13)CCC2 -5.2%
Cn1c(=O)c2cc(S(=O)(=O)NC(C(=O)Nc3cccc(F)c3)c3ccccc3)ccc2n(C)c1=O (stereo not drawn) 1.9%
COc1ccc(C(=O)/C=C2\NCC3c4ccccc4CCN3C2=O)cc1 (stereo not drawn) -140%
CCCCC(CC)Cn1c2nc3ccccc3nc2c2c(=N)oc(C)nc21 (stereo not drawn) -4.2%
CCC(CC)COC(=O)C(C#N)c1nc2ccccc2nc1N1CCN(CC)CC1 (stereo not drawn) 17.2%
CN1CN(C)c2cccc3cccc1c23 48.7%
COC(=O)Cc1csc(Nc2ccc(F)c(Cl)c2)n1 -0.3%
COc1cc(/C=C(/C#N)c2nc3ccccc3c(=O)[nH]2)ccc1O 13.6%
Cn1c(C(=O)NC2CC2)cc2c(=O)n(C)c3ccccc3c21 0%
CN(c1ccc(OCC(=O)Nc2nc(-c3ccccc3)cs2)cc1)S(=O)(=O)c1ccc(F)cc1 8.4%
Cc1ccc(SCCNC(=O)CN(c2ccc3c(c2)OCO3)S(C)(=O)=O)cc1 13.2%
C/C(CC(=O)Nc1cccc(Cl)c1Cl)=N\NC(=O)c1ccccc1N 3.3%
COc1ccc(-n2c(Cn3c(=O)sc4ccccc43)nnc2SCC(=O)N2CCCC2)cc1 -4.6%
COc1ccc(C2=NN(C(=O)CSc3ncccn3)C(c3cccc(OC)c3OC)C2)cc1 (stereo not drawn) 0.9%
CC(=O)Nc1ccc(C2(O)COc3ccccc3O2)cc1 (stereo not drawn) -2%
COc1cc2c(cc1O)CC[n+]1cc3c(OC)c(OC)ccc3cc1-2 39.9%
CCC(=O)Nc1c(C#N)c2nc3ccccc3nc2n1C1CCCCC1 17.4%
CC1=CC(=O)c2ccccc2C1=O -13.3%
CSc1nsc(/C=C/Nc2ccc(C)c(C)c2)c1C#N 40.1%
O=C(CO/N=C/c1ccc(OC(F)F)cc1)NC1CCCC1 0.6%
Cc1ccc(N=Cc2ccc(N(C)C)cc2)cc1C 10%
COc1ccc2nc(NC(=O)Nc3ccccc3)sc2c1 15.5%
CCN(CC)c1ccc(/C=N/N(c2ccccc2)c2ccccc2)c(O)c1 30%
CC1(C)CC2CC(C)(CN2C(=O)COc2cccc3ccccc23)C1 (stereo not drawn) 2.7%
O=C(C1CC1)N1CCc2cc(Br)cc(S(=O)(=O)NC3CCCCC3)c21 2.5%
CC(=O)NC(=S)Nc1ccc(S(=O)(=O)N2CCOCC2)cc1 -4.7%
COc1ccc(NS(=O)(=O)c2cccc(NC(=O)CCS(=O)(=O)c3ccccc3)c2)cc1 8.9%
Cc1ccc(-c2csc(/C(C#N)=C/Nc3ccccc3SC(F)(F)F)n2)cc1 -3.6%
O=C(CCNC(=O)Cn1ccc2ccccc2c1=O)NCCCN1CCN(c2ccc(F)cc2)CC1 -5.7%

inhibition, active:
Cc1ccc2[nH]c(=O)c(-c3nc4c(C)cccn4c3NCc3ccco3)cc2c1 55.2%
Cc1cc(NC(=O)COc2cccc3cccnc23)no1 51.1%
CCN(CC)c1ccc(/C=N/N=C(N)N)c(O)c1 64%
CCn1c(Cc2ccccc2)nnc1SCC(=O)NC(C)(C)C 52.9%
CCOC(=O)C1(Cc2ccccc2C)CCCN(Cc2cc(OC)c(O)c(OC)c2)C1 (stereo not drawn) 65.5%
NC(=O)C1=C[C@H](c2csc3ccccc23)C[C@H](OCCCCO)O1 63.4%
Cc1ccc(Nc2nc(-c3c(C)nc4ccccn34)cs2)cc1 57.1%
CC1(C)CC(=O)C(C=Nc2cccnc2/N=C/C2=C(O)CC(C)(C)CC2=O)=C(O)C1 58.8%
O=C(CNc1cccc2ccccc12)c1ccc([N+](=O)[O-])cc1 57.5%
CC(=O)n1cc([C@@H]2C=C(C(=O)NCc3ccccc3)O[C@H](OCCCCO)C2)c2ccccc21 50.3%
N#Cc1c2c(c(NCc3ccco3)n3c1nc1ccccc13)CCC2 50.2%
CCOc1ccc(NC(=S)N(CCN2CCOCC2)Cc2cc3cc4c(cc3[nH]c2=O)OCO4)cc1 61.3%
CCOC(=O)c1c2ccc(OCC(=O)N/N=C/c3ccccc3C(F)(F)F)cc2n2ccccc12 64.2%
COc1ccc2c(c1)CC/C(=C\C=C\c1ccccc1OC)C2=O 53.3%
COc1cc(/C=C(\C#N)c2nc3ccccc3[nH]2)c([N+](=O)[O-])cc1OCc1ccccc1 66.5%
CC(C)CC1C(C#N)=C(N)OC2=C1C(=O)CC(c1ccccc1)C2 (stereo not drawn) 57%
CC(=O)N1CCN(C2=Nc3cccc4cccc2c34)CC1 52.4%
COc1ccc(NC(=S)Nc2ccc3snnc3c2)cc1 54.2%
COC(=O)c1ccccc1N/C=C1\CCc2c(c(C)nn2-c2ccccn2)C1=O 73.6%
